Measurements as given in the supplement of paper PMC10720658.
± gives the standard deviation of the averaged measurements.

The compounds below were run on AEK1 (Tb927.3.2440) (assay: percent reduction in TR-FRET probe signal relative to DMSO control; higher = stronger displacement of ATP-site probe (binding)). Settings: 1 µM; incubation time 1 h.

Row | SMILES | percent reduction in TR-FRET probe signal [%]
1 | CN(c1ccccc1CNc1nc(Nc2ccc3c(c2)CC(=O)N3)ncc1C(F)(F)F)S(C)(=O)=O | 55.1 ± 4.3
2 | Cl.Cl.Fc1cc(-c2cccc3ncc(-c4cnn(C5CCNCC5)c4)nc23)cc(F)c1CN1CCOCC1 | 10.7 ± 13
3 | Cn1cc(-c2ccc3ncc(Cc4ccc5ncccc5c4)n3n2)cn1 | 4.34 ± 8.7
4 | Cc1[nH]c(/C=C2\C(=O)Nc3ccccc32)c(C)c1CCC(=O)O [TSU-68 (SU6668, Orantinib)] | 1.55 ± 4
5 | Cc1cc(Nc2ncc3c(n2)N(C)C(=O)N(c2cc(NC(=O)c4cccc(C(F)(F)F)c4)ccc2C)C3)n(C)n1 | 5.55 ± 14
6 | Nc1nc(Nc2ccc(S(N)(=O)=O)cc2)nn1C(=O)c1c(F)cccc1F | 27.8 ± 16
